Source: PMC4336329 (PLoS ONE, 2015)
In all, about 310,000 compounds went through this assay and about 14,000 (4.5%) showed an effect of 50% or more. The effect is printed as a negative number. Only a selection was taken, and strong results are over-represented in it overall.

These molecules were tested against human ether-à-go-go-related gene (hERG) potassium channel (human, UniProt Q12809) (assay: primary screen, population patch clamp on CHO cells stably expressing hERG; higher = less effect of the substance).
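Also: peak tail current of the secondary pulse compared with the same well before compound.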

Sequence of human ether-à-go-go-related gene (hERG) potassium channel (Q12809 whole entry, looked up): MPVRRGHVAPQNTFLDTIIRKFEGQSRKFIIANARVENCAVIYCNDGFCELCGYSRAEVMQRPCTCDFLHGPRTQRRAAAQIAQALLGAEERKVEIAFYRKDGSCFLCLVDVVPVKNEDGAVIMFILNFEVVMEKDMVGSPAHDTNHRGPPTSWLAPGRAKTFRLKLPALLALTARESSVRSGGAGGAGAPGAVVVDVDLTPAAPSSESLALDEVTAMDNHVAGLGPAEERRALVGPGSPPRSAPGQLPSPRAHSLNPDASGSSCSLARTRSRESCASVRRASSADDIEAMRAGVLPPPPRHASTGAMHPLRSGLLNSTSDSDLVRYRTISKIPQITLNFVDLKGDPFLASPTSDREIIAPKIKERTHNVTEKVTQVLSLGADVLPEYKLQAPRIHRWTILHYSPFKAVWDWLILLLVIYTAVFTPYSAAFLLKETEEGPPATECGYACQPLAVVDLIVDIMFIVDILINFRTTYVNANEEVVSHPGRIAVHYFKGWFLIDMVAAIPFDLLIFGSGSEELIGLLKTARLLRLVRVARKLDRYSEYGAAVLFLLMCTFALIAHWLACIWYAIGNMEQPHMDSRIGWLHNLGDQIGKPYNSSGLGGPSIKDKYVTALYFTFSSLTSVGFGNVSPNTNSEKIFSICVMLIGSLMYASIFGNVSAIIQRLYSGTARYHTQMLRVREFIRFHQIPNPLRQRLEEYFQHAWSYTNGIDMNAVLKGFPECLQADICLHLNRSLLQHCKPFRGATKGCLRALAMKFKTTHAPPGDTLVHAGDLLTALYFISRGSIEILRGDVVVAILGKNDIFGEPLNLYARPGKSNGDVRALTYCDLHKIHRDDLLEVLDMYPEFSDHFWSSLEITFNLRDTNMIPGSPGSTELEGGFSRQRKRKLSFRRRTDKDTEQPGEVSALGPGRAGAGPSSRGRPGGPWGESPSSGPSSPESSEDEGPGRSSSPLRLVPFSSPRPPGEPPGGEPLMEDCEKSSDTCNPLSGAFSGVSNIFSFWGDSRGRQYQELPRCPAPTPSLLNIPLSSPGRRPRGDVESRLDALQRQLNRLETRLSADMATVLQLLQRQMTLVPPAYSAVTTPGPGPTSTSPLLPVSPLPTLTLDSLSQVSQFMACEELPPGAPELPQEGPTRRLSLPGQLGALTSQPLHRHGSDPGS

Row | Structure (SMILES) | hERG current change (%, negative = inhibition) at 10uM
1 | COc1ccc(NC(=O)c2cc(-c3cc(C)cc(C)c3O)n[nH]2)cc1Cl | -4.52%
2 | CC(C)c1ccc(Nc2nnc(SCC(=O)c3nnc(-c4ccccc4)o3)s2)cc1 | 22.2%
3 | CC1CCN(C(=O)c2ccc(CS(=O)(=O)Cc3ccccc3)cc2)CC1 | -33.6%
4 | CCOC(=O)N1CCN(S(=O)(=O)c2ccc(C(=O)N(CCCN(C)C)c3nc4cc(OC)ccc4s3)cc2)CC1.Cl | -56.2%
5 | Cc1ccc(C(C)C)c(OCC(=O)Nc2ccc(Cl)cn2)c1 | -8.82%
6 | O=C(COc1ccccc1)NCc1ccccc1 | 4.64%
7 | CCOC(=O)c1c(CN2CCN(c3ccccc3)CC2)oc2ccc(O)cc12 | -4.3%
8 | CCCn1c(SCC(=O)/C(C#N)=C(\C)N)n[nH]c1=O | 7.25%
9 | CCCCn1c(N)nc2ccccc21.Cl | -8.47%
10 | CCOc1ccc(N(CC(=O)NCc2ccc(F)cc2)C(=O)c2ccco2)cc1 | -54.6%
11 | Cn1nc(-c2ccccc2)c(C(=O)Nc2ccc(Cl)cc2)c1Cl | -12.7%
12 | COc1ccccc1N1CCN(C(=O)COc2cc(C)cc(C)c2)CC1 | 10.8%
13 | O=C(OCCN1C(=O)c2ccccc2C1=O)C1CCN(S(=O)(=O)c2cccs2)CC1 | -31.9%
14 | O=C(c1ccccc1)N1N=C(c2ccccc2O)CC1c1ccccc1 (stereo not shown) | 6.88%
15 | Cc1cc(C(=O)NCc2ccco2)sc1C | 16.2%
16 | COCCn1c(Cc2ccccc2)nnc1SCc1ccc([N+](=O)[O-])cc1 | -55%
17 | COc1ccc(-n2c(=O)c(CCC(=O)N(C)Cc3ccccc3C)nc3ccccc32)cc1 | -50.4%
18 | Nc1nc2ccccc2n1CCOc1ccc(Cl)cc1 | -51.1%
19 | Cc1ccc(-n2c(-c3ccccc3)c[n+]3c2CCc2ccccc2-3)c(C)c1.[Br-] | -93%
20 | CC1CN(CCCOc2ccccc2-c2ccccc2)CC(C)O1.O=C(O)C(=O)O (stereo not shown) | -47.2%

Row | Structure (SMILES) | hERG current change (%, negative = inhibition) at 10uM
21 | O=S(=O)(c1cccc(Cl)c1)N1CCC(c2nc3ccccc3[nH]2)CC1 | 2.21%
22 | CCc1nnc(NC(=O)C2CCCN2C(=O)Nc2ccc(Cl)cc2)s1 (stereo not shown) | 1.86%
23 | CCn1cc(/C=C/C(=O)Nc2ccc(C)cc2Br)cn1 | -30.7%
24 | COc1ccc(/C=C/C(=O)NC(=S)NNC(=O)c2ccco2)cc1 | 13.8%
25 | COc1cc(C(=O)N(CCc2ccccc2)C2CC3CCC(C2)N3C)cc(OC)c1OC.Cl.O (stereo not shown) | -38.3%
26 | CC1(c2nnc(-c3ccc(F)cc3)o2)CC(c2c(Cl)cccc2Cl)=NO1 (stereo not shown) | -37%
27 | CCC(=O)Nc1cccc(NC(=O)c2ccc(C)cc2Cl)c1 | 34.5%
28 | CC(=O)Nc1ccc(S(=O)(=O)N2CCCC(C(=O)N3CCN(c4ccccc4)CC3)C2)cc1 (stereo not shown) | -50.9%
29 | CCOC(=O)c1nnn(CC(=O)Nc2cccc(Cl)c2C)c1C(=O)OCC | 4.51%
30 | CC(C)C[C@H](NC(=O)c1nc[nH]c1C(=O)NCc1ccccc1)C(=O)OCc1ccccc1 | -7.88%
31 | CN(C)S(=O)(=O)c1cccc(C(=O)NCC2(N3CCOCC3)CCCCC2)c1 | -13.4%
32 | CCN(CC)S(=O)(=O)c1ccc(N2CCN(C)CC2)c(NC(=O)CSCC(=O)Nc2cccc(C)c2)c1 | -13%
33 | COc1ccc(CN(C)C(=S)Nc2ccc(OC(F)F)cc2)cc1 | -58.9%
34 | CC(C)c1cc(CNC(=O)CC2C(=O)NCCN2CC2CCCCC2)on1 (stereo not shown) | 11.2%
35 | C/C(=N\NC(=O)c1c(Br)c(C)nn1C)c1cccc(NC(=O)C2CCC2)c1 | -19.4%
36 | CCOc1ccc(CN2CCC(n3nccc3NC(=O)CCCc3ccccc3)CC2)cc1 | -78.2%
37 | Cc1ccc(OCC(O)CNCc2ccccc2)cc1C (stereo not shown) | -33.5%
38 | C/C(=N\NC(=O)c1cccc(S(=O)(=O)N2CCCC2)c1)c1ccncc1 | -1.9%
39 | CCOC(=O)[C@H]1[C@H]2COc3ccc(Cl)cc3[C@@H]2N2C(=O)c3cc(Cl)ccc3NC(=O)[C@@]12C | 3.59%
40 | O=C(Nc1ccccn1)C1CCN(S(=O)(=O)c2ccc3c(c2)OCCO3)CC1 | -11.5%

Row | Structure (SMILES) | hERG current change (%, negative = inhibition) at 10uM
41 | Cc1cc(S(=O)(=O)Nc2ccc(C(=O)NCC3(N4CCCCC4)CCCCC3)cc2)ccc1F | -66.4%
42 | O=C(O)C1=C[C@@H](c2ccccc2)C[C@@H](OCCCCO)O1 | 8.4%
43 | NC(=O)c1ccccc1NC(=O)CN1CCOCC1 | 7.22%
44 | O=C1NCC(COc2cccc3ccccc23)O1 (stereo not shown) | 13.3%
45 | CC(Oc1ccc(C#N)cc1)C(=O)NC1CCCC1 (stereo not shown) | -12.9%
46 | Cc1nn2c(NCCCN(C)C)c3c(nc2c1-c1ccccc1)CCCC3 | -32.2%
47 | COc1cccc(C(=O)Nc2cc(NC(=O)c3cccs3)ccc2C)c1OC | -14%
48 | CCOC(=O)Cc1csc(NS(=O)(=O)Cc2ccccc2)n1 | 3.54%
49 | O=C1c2ccccc2C(=O)N1CCCCN(C(=O)c1cc2ccccc2oc1=O)c1ccc(F)cc1F | 1.03%
50 | Cl.O=[N+]([O-])c1ccc(N2CCN(Cc3ccccc3)CC2)nc1 | -59%
51 | CCOC(=O)c1[nH]c2ccc(OC)cc2c1NC(=O)c1ccccc1C(=O)O | 14.2%
52 | CCOc1ccc(C(=O)N2CCN(C(=O)c3ccco3)CC2)cc1OCC | -5.57%
53 | COc1ccc2cc(C(=O)C3CCCN(C(=O)c4ccnn4C)C3)ccc2c1 (stereo not shown) | -41.1%
54 | Cc1ccccc1C(=O)N1CCC(C(=O)Nc2ccc3c(c2)OCO3)CC1 | 3.97%
55 | CCN1CCN(C(=O)C2CCN(Cc3nc(-c4cccc(Cl)c4)oc3C)CC2)CC1 | -42.9%
56 | COc1ccc(CCN(C)C(=O)c2cc(-c3ccc(C)cc3)nc3ccccc23)cc1OC | -26.7%
57 | CCC1CCCCN1CCCNC(=O)CSc1nc2nc(C)c(Cc3ccc(C)cc3)c(C)n2n1 (stereo not shown) | -47.8%
58 | COc1cc2occc2c2oc(=O)ccc12 | 0.24%
